According to ChEMBL document CHEMBL4513216, “Probing the Open Global Health Chemical Diversity Library for Multistage-Active Starting Points for Next-Generation Antimalarials” (ACS Infect Dis, 2020):
Among all 69,000 compounds or so, about 8,600 (12%) showed an effect of 50% or more. Only a selection was taken, and strong results are over-represented in it overall.

system: Plasmodium berghei; test: Screen against P. berghei liver stage (PbLuc), transformed with Luciferase, at 10uM; format: functional, HepG2; conditions: tested at 10 uM

SMILES | INHIBITION [%]
O[C@H]1Cc2ccccc2[C@H]1n1ccnc1-c1cc2n(n1)CCNC2 | 67.6
CC1=Nc2c(c(=O)[nH]n2C2CCCC2)C(c2ccc(C(=O)O)cc2)S1 (stereo unspecified) | 26.65
COc1ccc(-n2cccn2)c(CN2CCC3(CCNCC3)C2)c1 | 53
Cc1cccc(CN2C[C@@H]3OCCN(c4ccnc(N(C)C)n4)[C@@H]3C2)c1 | 77.5
CN(CCCc1cnn(C)c1)C(=O)C1CCN(C(=O)C2CCC2)CC1 | 38.7
O=C(NCCn1ccnc1)N1CCN(Cc2cccnc2)CC1 | -33.7
CCOCC1CN(C(=O)C2=CCCC2)Cc2cnn(CC)c21 (stereo unspecified) | 42.6
CN(CCc1ccccn1)CCc1nccs1 | 40.9
NC(=O)c1cc(C2CCCN(CCOc3ccc(F)cc3)C2)n[nH]1 (stereo unspecified) | 27.25
O=C1NC2(CCN(CC(=O)N3CCOCC3)CC2)Nc2ccccc21 | 3.5
O=C(c1csc(C2CC2)n1)N1CCCC1Cn1cccn1 (stereo unspecified) | 1.78
COc1ccc(-c2noc(CNC(C)Cn3cccn3)n2)c(OC)c1 (stereo unspecified) | 53.8
CC(C)Cn1cnc(S(=O)(=O)NCCc2nnc3ccccn23)c1 | 12
CC(C)Nc1ncnc2c1CCN(C(=O)c1ccncc1F)CC2 | 53.5
CN(Cc1cc(C2CC2)[nH]n1)C(=O)c1ccccc1C1CCNC1 (stereo unspecified) | 51.3
NC(=O)N1CCc2cc(C(=O)O)c(-c3ccsc3)nc2CC1 | 74.8
CNC(=O)C(NC(=O)c1ccn(C)c(=O)c1)c1ccccc1 (stereo unspecified) | -25.9
COc1cc(F)ccc1-c1cc(CO)ccn1 | 37.7
CN1CCC(C(=O)N2CCC(c3ccc4c(N)n[nH]c4n3)CC2)CC1 | 34.75
Cc1ncsc1C(=O)OCCN1CCCCCC1=O | -60.9
CCN1CC(C(=O)NCCc2csc(-c3ccncc3)n2)CCC1=O (stereo unspecified) | 1.86
Cc1ccccc1CSc1nc(N)cc(N2CCOCC(CO)C2)n1 (stereo unspecified) | 46.6

SMILES | INHIBITION [%]
O=C(c1cccnc1)N1CCC2(CC1)CN(c1ccccn1)CCO2 | -13.2
COc1cccc([C@@]2(O)CC[C@@H]3CN(C(=O)c4c[nH]nc4C)C[C@@H]32)c1 | 15.15
Cc1cccc(CN2CCCC2c2cccc(CCC(=O)O)n2)c1 (stereo unspecified) | 51.5
CC(C)c1nnsc1CN1CCc2[nH]nc(-c3ccc(Cl)cc3)c2C1 | 50.1
Cc1noc(CN2CCN(CCO)CC2)n1 | -14.9
O=C(CC1CCCCC1)N1CCN(C(=O)NCc2ccccn2)CC1 | 12.7
O=C(c1cnccn1)N1CC[C@H]2[C@H]1CCN2S(=O)(=O)C1CC1 | 71
CCc1nc(CN(C)CC(N)=O)cs1 | 31.8
Cn1cccc1C(=O)NC(C)(C(N)=O)c1cccc(C(F)(F)F)c1 (stereo unspecified) | 61.1
CC(C)N1CCCC(CN(C)c2ccc(Cn3ccnc3)cn2)C1 (stereo unspecified) | -23.4
NC(=O)c1ccc(C2CCCNC2)nc1 (stereo unspecified) | 26.8
Cc1ccccc1N1CC(c2nnc(N)s2)CC1=O (stereo unspecified) | -37.1
FC(F)(F)c1ccc(-c2cc(NC3CCNCC3)nc3[nH]ccc23)nc1 | 18.5
COCCCN(Cc1ccccn1)S(=O)(=O)N(C)C | 32.8
Clc1cccnc1OC1CCNCC1 | 28.6
COc1cccc2cc(CNCc3ccnc(N4CCCCC4)c3)oc12 | -19.4
COc1cc(CCC(=O)N2CCC(c3cncc(C)n3)CC2)on1 | 14.85
Fc1ccc(CN2CCCC(c3cc4ncccc4[nH]3)C2)cc1 (stereo unspecified) | 85.65
CNCC(=O)N1CCCC1c1nc(C(C)C)no1 (stereo unspecified) | 6.33
CC(OCC1CC1)C(=O)Nc1ncccc1I (stereo unspecified) | 50.4
CCOc1ccccc1CN(C)C(C)c1nc(-c2cccnc2)no1 (stereo unspecified) | 24.2
CC(C)n1nccc1NC(=O)NCCc1nc2ccc(F)cc2n1C | 73.6

SMILES | INHIBITION [%]
CNC(=O)COc1ccccc1CNC1CCc2ncnn2C1 (stereo unspecified) | 63.6
COCCN(Cc1cccc(O)c1)CC1CC1 | 45.2
CC1CN(C(=O)CN(Cc2ccco2)Cc2cccs2)CCO1 (stereo unspecified) | -19.9
CN(CC(=O)NC(Cc1ccsc1)c1cccnc1)Cc1ccccn1 (stereo unspecified) | 26.1
Cc1noc(C(C)N2CCN(CC(=O)N3CCCC3)CC2)n1 (stereo unspecified) | 8.99
COc1ccc(NC(C)c2nnnn2-c2ccccc2)cn1 (stereo unspecified) | 18.3
Cn1c(CN2CCOCC2)cc(=O)c(O)c1CN1CCOCC1 | 5.58
COc1c(CNCc2cccnc2N2CCN(C)CC2)c(C)nn1C | 51.3
CN(C)C(=O)[C@H]1C[C@H]2CN(S(=O)(=O)Cc3ccccc3)C[C@@H]1O2 | 19.9
FC1(F)CCN(Cc2ccccn2)CC12CCN(c1cnccn1)C2 (stereo unspecified) | 34
N#Cc1ccc(NCc2cccc(OCC3CCCO3)c2)nc1 (stereo unspecified) | 53.8
Cc1nc(CN2CCCN(C(=O)c3sccc3C#N)CC2)cs1 | -27.8
CCOC(=O)N1CC2(CCNCC2)c2cc(Cl)ccc21 | 21.1
O=C(O)c1ccccc1-n1cc(CN2CCC(c3cc[nH]n3)C2)cn1 (stereo unspecified) | 22.17
Cc1oc(-c2cccc(F)c2F)nc1CN(C)CCC(C)(C)O | 16
Clc1ccc(CN2CCC3(CC2)CC(c2cccnc2)=NO3)cc1 | 46.6
Cn1cc(NC(=O)Cc2cccs2)c(=O)n(C)c1=O | -7.16
O=C(NCc1ccccc1)N1CCC(Oc2ncccc2Cl)CC1 | 22.2
Cc1cc(C2CCC2)nc(N2CC(n3cccn3)C2)n1 | -9.91
O=S1(=O)NC(=CSCc2ccccc2)Nc2ccccc21 | 38
CN(C)C(=O)N1CCC(C(=O)NCCNc2ncccc2C#N)CC1 | 68.8
CN(CC(=O)N1CCOC(CCc2ccccc2)C1)Cc1ccccn1 (stereo unspecified) | 54.2

SMILES | INHIBITION [%]
CCOCC1CN(S(=O)(=O)N(C)C)Cc2cnn(CC3CC3)c21 (stereo unspecified) | -57.7
COc1ccc(C(=O)N2CC(=O)N(Cc3cccs3)CC(O)C2)cc1 (stereo unspecified) | 27.5
O=C(O)c1ncccc1OCC(F)(F)F | 59.1
CCc1ncc(C(=O)N2CCN(Cc3ncccc3C)CC2)cn1 | 7.25
Cc1oncc1C(=O)N1CCC2(CC1)CN(S(C)(=O)=O)c1ccccc12 | -13.4
CN(C)CCN(Cc1ccsc1)C(=O)C1=NNC(=O)CC1 | 49
Cc1oc(-c2ccco2)nc1CN1CCc2cncnc2C1 | 45.4
O=C(C1=CCCC1)N1CCC[C@]2(C[C@@H](OCc3ccncc3)CO2)C1 | -9.67
COCC(c1cccc(C(F)(F)F)c1)N(C)C(=O)c1cc(C)no1 (stereo unspecified) | -16.4
O=C(Cn1ccc2ccccc21)Nc1cc(N2CCOCC2)ncn1 | 30.5
CC(C)c1nc2c(n1C)CCN(Cc1nc(-c3ccco3)no1)C2 | 7.08
Cc1c(C(C)NC2CCOCC2)cnn1-c1ccc(F)cc1F (stereo unspecified) | 22.3
CCc1nccn1C1CCCN(C(=O)c2csc(NC(C)=O)n2)C1 (stereo unspecified) | 20.1
COC(=O)C(c1cc(F)ccc1F)N(C)C(=O)c1ccccn1 (stereo unspecified) | 36.1
COCC(=O)N1CCC(c2cc(-c3ccc(OC)cc3)n[nH]2)C1 (stereo unspecified) | -50.3
CCN1CCC(N2CCC(C(=O)N(C)C)CC2)CC1 | 15.6
CNc1nc(CNC(=O)Nc2cccc(Cl)c2Cl)cs1 | -15.467
CCC(CN1CCCCC1)NC(=O)C1(c2cccc(F)c2)CC1 (stereo unspecified) | 28.7
O=C(N[C@H]1CCCC[C@@H]1O)c1cccc(-c2nc3ccccc3[nH]2)c1 | -13.2
Cc1cnc(-c2nc(C3CCCN(Cc4cccs4)C3)no2)cn1 (stereo unspecified) | 14.975
CN1CCC(CNC(=O)CCSc2ccc3c(c2)OCCO3)C1 (stereo unspecified) | 28.5
Cc1cnn(C2CCCN(C(=O)c3cccc(-n4cnnn4)c3)C2)c1 (stereo unspecified) | 14.75

SMILES | INHIBITION [%]
Brc1cc(CNCc2nnc3n2CCC3)cs1 | 13.9
CSCC[C@@H]1CN2CCC[C@H]2CN1Cc1coc2ccc(Cl)cc2c1=O | 7.11
CS(=O)(=O)NCc1noc2c1CN(C(=O)C1CCC1)CC2 | 18.6
CN1CCCCC[C@@H]2[C@@H]1[C@H](c1ccccc1)CN2C(=O)c1ccccn1 | -37
CCc1nc(NCCCn2cccn2)c2c(n1)c(C)nn2C | 10.3
Cc1cccc(CN2CCc3ncnc(NC4CCC4)c3CC2)n1 | -24.8
CCN(Cc1ccccc1)C(=O)CN1CCCCC1Cn1cncn1 (stereo unspecified) | 38.5
CC(=O)N1CCOC(Cc2cccc(C(F)(F)F)c2)C1 (stereo unspecified) | 7.1
Cc1ccc(-c2nc(CNC3CCc4ncnn4C3)cs2)cc1 (stereo unspecified) | 47.55
Cn1cc(-c2cnc(N3CCCC3)nc2)cc1C(=O)N1CCOCC1 | -18.4
COc1ccccc1OCCNC(=O)CN1CCN(C)CC1C (stereo unspecified) | 16.657
CN(C)c1ccc(CNC(=O)NCCc2cn3ccccc3n2)cn1 | -10.6
c1cc(C2CN(C3CCCCC3)C2)n[nH]1 | 15.92
Cc1nc(C#N)c(N2CCC(c3nc(-c4ccc(F)cc4)no3)CC2)o1 | 34
CN(C)C(=O)C1CN(Cc2ccccc2)CCN(S(C)(=O)=O)C1 (stereo unspecified) | 32.4
COc1ccccc1OC1(C(=O)O)CCN(c2nccnc2OC)CC1 | 3.03
Cc1cc(F)ccc1N1CCC(N2C[C@@H](CN(C)C)[C@@H](CO)C2)CC1 | 38
COC[C@]1(O)CCN(C(=O)c2cccc(CN(C)C)c2)CC1(C)C | 54.7
